The source of these data is PubChem BioAssay (EPA / NIEHS).

What is called AC50 is the concentration giving half of the maximal activity seen.

Structures are written as SMILES. Where “and” joins values, the source holds several entries; their conditions need not be identical. Equal values may be shown once. Some structures have more than one record in an assay (separate samples or runs), and their calls can disagree. Calls of active or inactive are those of the source. How the source made its calls: active means hit-call score of the fitted dose curve at least 0.9, where 1 is the maximum; inactive means score below 0.9.

A short description of assay [1]: BSK_hDFCGF_SRB: Viability Assessment in the BioMAP Diversity Plus: hDFCGF Assay (AID 2283061).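 Further: cells exposed to compound for 24 h before the read.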 The following applies: primary human foreskin fibroblasts. In outline: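 Human foreskin fibroblasts in 96-well plates were treated 24 h. Total protein was measured by 0.1% SRB staining after 10% TCA fixation, read at 560 nm. Data were fitted bidirectionally against DMSO.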

Read-out in assay [2]: TIMP metallopeptidase inhibitor 1 (TIMP1), TIMP1 (gene 7076)
As to the kind of experiment: BSK_hDFCGF_TIMP1: BioMAP Diversity Plus: hDFCGF Assay for TIMP metallopeptidase inhibitor 1 (TIMP1) Biomarker Activity (AID 2283062). The following applies: primary human foreskin fibroblasts; actives raise or lower the signal. Put shortly:
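Human foreskin fibroblast primary cultures dosed for 24 h; secreted/surface TIMP-1 quantified by ELISA. Bidirectional curve fitting against DMSO baseline; cytotoxicity tracked in parallel cultures by SRB total-protein staining.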

Read-out in assay [3]: Monokine induced gamma interferon (MIG), CXCL9 (gene 4283)
As to the kind of experiment: BSK_hDFCGF_MIG: BioMAP Diversity Plus: hDFCGF Assay for Monokine induced gamma interferon (MIG) Biomarker Activity (AID 2283063). The following applies: primary human foreskin fibroblasts; actives raise or lower the signal. In outline:
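MIG/CXCL9 measured by ELISA 24 h after dosing primary human skin fibroblasts. Activity fitted in both directions against DMSO controls. Cytotoxicity was checked in parallel cultures by SRB staining read at 560 nm.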

Read-out in assay [4]: Matrix Metallopeptidase 1 (MMP1), MMP1 (gene 4312)
As to the kind of experiment: BSK_hDFCGF_MMP1: BioMAP Diversity Plus: hDFCGF Assay for Matrix Metallopeptidase 1 (MMP1) Biomarker Activity (AID 2283064). The following applies: primary human foreskin fibroblasts; actives raise or lower the signal. Put shortly: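 hDFCGF primary fibroblasts (human foreskin); chemical added; 24 h; MMP1 by ELISA; bidirectional fit vs DMSO.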

Read-out in assay [5]: Vascular cell adhesion molecule 1 (VCAM1), VCAM1 (gene 7412)
As to the kind of experiment: BSK_hDFCGF_VCAM1: BioMAP Diversity Plus: hDFCGF Assay for Vascular cell adhesion molecule 1 (VCAM1) Biomarker Activity (AID 2283065).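 On AC50: VCAM-1 protein level quantified by ELISA after 24 h chemical exposure.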 The following applies: primary human foreskin fibroblasts; actives raise or lower the signal. Put shortly:
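Human foreskin fibroblast primary cells dosed with chemical, VCAM-1 measured by ELISA at 24 h. Bidirectional curve fitting relative to DMSO as negative control/baseline.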

Read-out in assay [6]: Plasminogen activator inhibitor-1 (PAI1), SERPINE1 (gene 5054)
As to the kind of experiment: BSK_hDFCGF_PAI1: BioMAP Diversity Plus: hDFCGF Assay for Plasminogen activator inhibitor-1 (PAI1) Biomarker Activity (AID 2283066). The following applies: primary human foreskin fibroblasts; actives raise or lower the signal. In outline: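 PAI-1 levels, determined by ELISA, served as the endpoint in human foreskin fibroblast cultures exposed to compound for 24 h, with DMSO as baseline.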

Read-out in assay [7]: Interferon-gamma inducible Protein 10 (IP10), CXCL10 (gene 3627)
Put plainly: BSK_KF3CT_IP10: BioMAP Diversity Plus: KF3CT Assay for Interferon-gamma inducible Protein 10 (IP10) Biomarker Activity (AID 2283068). The following applies: primary human keratinocytes with fibroblasts; actives raise or lower the signal. Put shortly: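 KF3CT co-culture (keratinocytes + foreskin fibroblasts), 24 h compound, IP-10 by ELISA; bidirectional fit vs DMSO baseline.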

A short description of assay [8]: BSK_KF3CT_SRB: Viability Assessment in the BioMAP Diversity Plus: KF3CT Assay (AID 2283069).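 Further: total protein by sulforhodamine B staining as a cytotoxicity measure; read 24 h after compound addition; fitted for both signal gain and loss against DMSO baseline.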 The following applies: primary human keratinocytes with fibroblasts. In outline: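 Keratinocytes co-cultured with foreskin fibroblasts (human primary); chemical added, 24 h; fix 10% TCA, stain 0.1% SRB, A560. Bidirectional fit vs DMSO.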
Read-out in assay [9]: Interleukin-1 alpha (IL1a), IL1A (gene 3552)
As to the kind of experiment: BSK_KF3CT_IL1a: BioMAP Diversity Plus: KF3CT Assay for Interleukin-1 alpha (IL1a) Biomarker Activity (AID 2283070). The following applies: primary human keratinocytes with fibroblasts; actives raise or lower the signal. Put shortly: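 Chemicals were dosed onto co-cultured human keratinocytes and foreskin fibroblasts, IL-1a was quantified by ELISA at 24 h, and activity was fitted in both directions relative to DMSO controls.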

Read-out in assay [10]: Intercellular Adhesion Molecule 1 (ICAM1), ICAM1 (gene 3383)
As to the kind of experiment: BSK_KF3CT_ICAM1: BioMAP Diversity Plus: KF3CT Assay for Intercellular Adhesion Molecule 1 (ICAM1) Biomarker Activity (AID 2283067). The following applies: primary human keratinocytes with fibroblasts; actives raise or lower the signal. In outline:
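Human keratinocyte–foreskin fibroblast co-culture was treated for 24 h. Cell-surface ICAM-1 was quantified by ELISA, fitted bidirectionally relative to DMSO. Cytotoxicity was checked in parallel cultures by SRB total-protein staining.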

On to `C=C(C)C(=O)OCC(CC)(COC(=O)C(=C)C)COC(=O)C(=C)C`, for which the AC50 was 32.1 µM (active) in [1]; 33 µM (active) in [2]; 34.3 µM (active) in assay [3]; 37.9 µM (active) in assay [4]; 23.4 µM (active) in [5]; 16 µM (active) in [6]. In addition, the outcome in assay [7], in assay [8] and in [9] was inactive.
For `C=C(C)C(=O)OCCOCCOCCOC(=O)C(=C)C`, the outcome in assay [1], in assay [2], in [3], in assay [4], in [5] and in assay [7] was inactive. In assay [8], the outcome was inactive. Moreover, the AC50 was 0.0518 µM (active) in assay [6] and 0.041 µM (active) in [9].
For `COc1cc(Cl)c(OC)cc1N`, the outcome in assay [1], in assay [2], in [3], in assay [4], in assay [5] and in assay [6] was inactive. The outcome in [7], in assay [8] and in assay [9] was inactive.
As to `O=C(Nc1ccc2c(O)c(N=Nc3ccc(N=Nc4ccc(S(=O)(=O)O)cc4)cc3)c(S(=O)(=O)O)cc2c1)c1ccccc1`, the AC50 is 35.3 µM (active) in assay [1], 23.6 µM (active) in [3] and 15.1 µM (active) in [5]. Besides, the result in [2], in [3], in assay [4], in assay [5], in assay [6] and in assay [10] was inactive. For the same compound, the result in assay [7], in [8] and in assay [9] was inactive.
On to `CN(C)C(=S)SC(=S)N(C)C`, for which the result in assay [1], in [7], in assay [8] and in [9] was inactive. The half-maximal activity concentration (AC50) in [2] was 37.8 µM (active); in [3] it was 34.4 µM (active); in [4] it was 36.2 µM (active); in [5], 31.2 µM (active); in assay [6], 19.9 µM (active).
Take `CC(CN=Cc1ccccc1O)N=Cc1ccccc1O` (stereo not given): the outcome in assay [1], in [2], in assay [3], in assay [4], in assay [5] and in assay [6] was inactive. Further, the result in assay [7], in assay [8] and in assay [9] was inactive.
As to `CN(c1nccc(=O)[nH]1)C1CCN(c2nc3ccccc3n2Cc2ccc(F)cc2)CC1`, the result in assay [1], in assay [2], in [3], in assay [4], in assay [5] and in assay [6] was inactive. Also, the outcome in [7], in assay [8] and in [9] was inactive.
On to `Oc1c(Cl)cc(Cl)c(Cl)c1Cc1c(O)c(Cl)cc(Cl)c1Cl`, for which the concentration at half-maximal activity (AC50) in assay [1] is 5.15 µM (active); in assay [2] it was 1.94 µM (active); in [3], 3.45 µM (active); in assay [4], 3.28 µM (active); in assay [5], 2.22 µM (active); in assay [6] it was 0.338 µM (active). Besides, the AC50 in assay [7] was 2.4 µM (active); in assay [8], 5.15 µM (active); in assay [9] it was 1.83 µM (active).
As to `O=C1OC[C@H](Cc2cccc(O)c2)[C@H]1Cc1cccc(O)c1`, the outcome in assay [1], in [2], in [3], in [4], in [5] and in [6] was inactive. The outcome in [7], in [8] and in assay [9] was inactive.
`CC1(C)CCC[C@]2(C)[C@H]3CCO[C@]3(C)CC[C@@H]12`: the AC50 in [1] is 33.8 µM (active) and 36.4 µM (active); in [2], 38.6 µM (active) and 32.1 µM (active); in assay [3] it was 34.5 µM (active) and 36.6 µM (active); in assay [4] it was 35 µM (active) and 36 µM (active); in assay [5], 38.1 µM (active) and 33.9 µM (active); in assay [6] it was 37.2 µM (active) and 31.1 µM (active). In addition, the AC50 in assay [7] was 37.5 µM (active) and 33.9 µM (active); in assay [8], 33.4 µM (active) and 36.8 µM (active); in assay [9], 34.4 µM (active) and 38.9 µM (active).
For the compound `CC(=O)C1(C)CC2=C(CCCC2(C)C)CC1C` (stereo not given), the AC50 in assay [1] is 11.2 µM (active); in assay [2] it was 12 µM (active); in [3] it was 14.2 µM (active); in assay [4] it was 12.8 µM (active); in assay [5] it was 9.73 µM (active); in assay [6], 11.8 µM (active). In addition, the AC50 was 11.2 µM (active) in assay [7], 10.2 µM (active) in [8] and 13.1 µM (active) in assay [9].
For the compound `C=C(C)C(=O)OCCOCCOCCOCCOC(=O)C(=C)C`, the outcome in assay [1], in [2], in assay [3], in assay [4], in [5] and in assay [6] was inactive. The outcome in assay [7], in [8] and in [9] was inactive.
As for `Cc1cc(CCC(=O)OCCOCCOCCOC(=O)CCc2cc(C)c(O)c(C(C)(C)C)c2)cc(C(C)(C)C)c1O`, the outcome in assay [1], in assay [2], in assay [3], in assay [4], in assay [5] and in assay [6] was inactive. Also, the outcome in [7], in assay [8] and in assay [9] was inactive.
As for `CS(=O)(=O)c1ccc(C2=C(c3ccccc3)C(=O)OC2)cc1`, the outcome in assay [1], in assay [2], in assay [3], in assay [4], in assay [5] and in assay [6] was inactive. Moreover, the result in assay [8] and in [9] was inactive. The AC50 in [7] is 0.0374 µM (active).
Take `CC(=O)Nc1ccc(C(=O)CCl)cc1`: the AC50 in [1] is 11.2 µM (active); in assay [2], 7.91 µM (active); in assay [3], 9.4 µM (active); in assay [4], 10.5 µM (active); in assay [5] it was 7.32 µM (active); in [6] it was 10.8 µM (active). Also, the AC50 in assay [7] is 23.2 µM (active); in assay [9] it was 31 µM (active). For the same compound, the result in [8] was inactive.
In the case of `O=C1OC2(c3ccccc31)c1ccc(O)c(Br)c1Oc1c2ccc(O)c1Br`, the result in assay [1], in assay [2], in assay [3], in [4], in assay [6] and in [7] was inactive. In assay [8], the outcome was inactive. The results for the half-maximal activity concentration (AC50) in [5] and in [9] were 7.49 µM (active) and 20 µM (active), respectively.
For `CCC(C)c1cc([N+](=O)[O-])cc([N+](=O)[O-])c1OC(=O)OC(C)C` (stereo not given), the AC50 in [1] is 9.55 µM (active); in assay [2] it was 11.2 µM (active); in assay [3], 9.32 µM (active); in assay [4], 11 µM (active); in assay [5], 7.79 µM (active); in assay [6] it was 4.79 µM (active). The AC50 in assay [7] was 5.26 µM (active); in assay [8], 25.3 µM (active); in [9], 20 µM (active).
In the case of `CC(=O)c1c(C)c([N+](=O)[O-])c(C(C)(C)C)c([N+](=O)[O-])c1C`, the outcome in assay [1], in assay [2], in assay [3], in assay [4], in assay [5] and in assay [6] was inactive. Also, the result in [7], in assay [8] and in assay [9] was inactive.
